A selection: hits, their analogues and other compounds. The true share with any hit is near 8.2%.
KB-3-1 tox – kills parental KB-3-1 adenocarcinoma cells | KB-3-1 viability, CellTiter-Glo ATP luminescence, 72 h | Potency, µM (top dose mostly 46.1 µM), usual class: cytotoxic | 1.4% of 400,000 active | AID 1347075; further: on the % scale 0 is the no-effect control and ±100 the full control effect; nearly all actives have a fitted effect of over 60% in size
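Screening of KB-3-1 cells (DMEM, 10% FBS, phenol-red free) ran from lowest to highest compound concentration; after 72 h at 37 °C viability was read luminescently and curves fitted.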
ELG1 DNA repair – ELG1-dependent DNA repair inhibition; HEK293T ELG1-luciferase reporter, luminescence, 16 h; DNA damage induced by 5-fluorouridine; Potency, µM (series often up to 46.1 µM), for the others: at the top dose activity change, negative = inhibition, hits mostly inhibitors; 2.3% of 330,000 active; AID 504467; further: on the % scale 0 is the no-effect control and ±100 the full control effect; nearly all actives have a fitted effect of over 55% in size
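Overnight (16 hr) co-exposure of 2,000 cells/well to 5-fluorouridine and compound at 37 °C preceded detection. Luciferase was quantified via ONE-Glo luminescence; loss of signal denotes inhibition.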
KB-V1 cytotox – KB-V1 MDR subline cytotoxicity; KB-V1 MDR cells viability, CellTiter-Glo, 72 h; AID 1347076; 3.4% of 400,000 active; Potency, µM (series often up to 46.1 µM), hits mostly cytotoxic; further: on the % scale 0 is the no-effect control and ±100 the full control effect; nearly all actives have a fitted effect of over 60% in size
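Readout: CellTiter-Glo luminescence, 10 min after addition. Cells: KB-V1 MDR subline, 72 h at 37 degrees C with compound. Analysis: corrected, normalized data fitted to concentration-effect curves.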
SW480 rereplic – DNA re-replication induction in SW480 cells | Potency, µM (highest dose often 46.1 µM), for the others: at the top dose re-replication activation, actives largely listed as activators | SW480 DNA re-replication, Hoechst DNA content imaging, 48 h | AID 624297 | 1.8% of 340,000 active; further: % of control where 0% means no effect; nearly all actives have a fitted effect of over 55% in size
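Treated cells incubate 48 hr (37 C, 5% CO2), are stained 40 min with Hoechst, and nuclear fluorescence is enumerated; a rise in nuclei with high DNA signal marks re-replication.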
MCF10A rerep – induces DNA re-replication in MCF 10a normal breast cells | MCF 10A DNA re-replication, Hoechst nuclear intensity, 48 h | Potency, µM (top dose mostly 46.1 µM), for the others: at the highest dose activity, positive = re-replication, most hits filed as activators | 2.9% of 350,000 active | AID 624296; further: % of control where 0% means no effect; nearly all actives have a fitted effect of over 50% in size
The depositor's hits bear a star; i = inactive; ? = inconclusive; / = not tested or not shown. The call rests on the fitted dose curve; in most records, active means well fitted curve in the direction sought with a large enough effect; inconclusive means small, poorly fitted or top-dose-only effect, or another doubt; inactive means no such curve, though single readings can be large; an effect the other way counts as inactive or inconclusive. Potency means the concentration at half of the fitted maximal effect.

SMILES | KB-3-1 tox | ELG1 DNA repair | KB-V1 cytotox | SW480 rereplic | MCF10A rerep
N#Cc1cc2cc3c(cc2nc1N1CCCCC1)OCCO3 | i | ? | i | ? | ?
COc1cc(CNCc2ccncc2)cc(Br)c1OCc1ccccc1F | 4.1µM* | -18% | 3.7µM* | -2% | 2%
COC(=O)c1c(C)n(-c2ccc(C)cc2)c2ccc(O)cc12 | ? | -27% | ? | ? | ?
Cc1cccc(OCc2occc2C(=O)Nc2cccc(-n3cnnn3)c2)c1 | i | ? | i | -1% | 1%
COc1cc(-c2cnc3c(NC=O)cc(-c4cccc(NC(C)=O)c4)cn23)cc(OC)c1OC | 0.37µM* | / | i | / | /
CCc1cc(C(c2ccncc2)N2CCN(C)CC2)c(NC(=O)c2ccccc2)s1 (centres undefined) | i | -24% | 21µM* | -693% | -34%
Cc1cccc(NC(=O)c2nc[nH]c2C(=O)NCCCCNC(=O)c2[nH]cnc2C(=O)Nc2cccc(C)c2)c1 | ? | 5.2µM* | ? | ? | ?
O=C(N/N=C/C=C/c1ccccc1)c1n[nH]c2c1CCC2 | 1.3µM* | ? | 1µM* | 2.1µM* | 1.5µM*
O=c1cc(N2CCCCC2)c(-c2ccccc2)nn1Cc1c(Cl)cccc1Cl | ? | ? | ? | 19% | 21µM*
O=C(Nc1ccc(-n2cnnn2)cc1)c1cccc(S(=O)(=O)N2CCCC2)c1 | i | -23% | i | -16% | 4%
Cc1cccc(NC(=O)c2nc[nH]c2C(=O)NCCCCCCNC(=O)c2[nH]cnc2C(=O)Nc2cccc(C)c2)c1 | i | 9.2µM* | i | -7% | 1%
FC(F)Sc1ccc(-n2c(-c3ccc(Cl)cc3)c[n+]3c2CCC3)cc1 | ? | ? | i | 18% | ?
COc1cccc(NC(=O)CN(C)C(=O)Cc2ccc3c(c2)CCC3)c1 | i | 0% | 15µM* | -4% | 2%
O=C1N=C(N2CCN(c3ccccc3)CC2)S/C1=C\c1ccco1 | i | ? | i | -8% | 1%
Cc1ccc(SC[C@H](C)CN2CC[C@H](O)CCC2=O)cc1 | i | / | i | / | /
Cc1ccc2nc(SCC(=O)c3ccccc3)nc(=O)n2c1 | i | ? | i | 1.8µM* | 1%
COc1cc2c(cc1OC)C(c1cc(Br)ccc1F)N(C(=O)CCl)CC2 (centres undefined) | ? | -3% | i | 14% | 3.3µM*
Cc1ccc(S(=O)(=O)Oc2cccc(/C=N/n3cnnc3)c2)cc1 | ? | ? | 18µM* | ? | ?
Cc1ccc(C)c(CNC(=O)c2sc3ncnc(N(C)C4CCCCC4)c3c2C)c1 | i | / | i | / | /
Cc1ccc(C(C(=O)NCc2ccccc2)N(Cc2ccco2)C(=O)c2snc(C(N)=O)c2N)o1 (centres undefined) | i | ? | ? | -1% | ?
COCCNC(=O)[C@H](CSCc1ccccc1)N1Cc2ccccc2C1=O | i | -9% | 9.2µM* | -7% | -2%
COC(=O)C(C(=O)OC)[C@@H]1C=C[C@H](C[N+](=O)[O-])N(C(C)=O)C1 | i | / | i | -17% | -2%
Oc1ccc(Cl)cc1/C=C/c1ccc2cccc(O)c2n1 | ? | -3% | i | 21µM* | ?
CCOC(=O)CC(NC(=O)c1ccco1)c1ccc(OC)cc1 (centres undefined) | i | -1% | 23µM* | 4% | 0%
CC(C)c1ccc(N2C(=O)CSC23C(=O)N(Cc2cccc(F)c2)c2ccccc23)cc1 (centres undefined) | 21µM* | / | 13µM* | / | /
SMILES | KB-3-1 tox | ELG1 DNA repair | KB-V1 cytotox | SW480 rereplic | MCF10A rerep
COc1ccc(N2CCN(C(=O)CCCOc3cc(=O)n(C)c4ccccc34)CC2)cc1 | i | 29% | 8.2µM* | 0% | 16%
CC(=O)N1N=C(c2ccc3ccccc3c2)OC1(C)C | ? | 2% | 18µM* | 0% | ?
C[C@@H]1CCCCO[C@@H](CN(C)Cc2ccncc2)[C@@H](C)CN([C@H](C)CO)C(=O)c2cc(NC(=O)c3ccccc3)ccc2O1 | i | / | i | / | /
CN(C)C(=O)/C(C#N)=C\c1cc(Br)c(Sc2ccc(Cl)cc2)o1 | i | ? | 16µM* | 2% | 4%
COc1ccc([C@]2(C(C)C)ON(c3ccccc3C(F)(F)F)C2=O)cc1 | i | -11% | i | -3% | 7%
Cc1cc(OC(C)C(=O)N2CCN(c3ccccc3)CC2)c2c(C)c(C)c(=O)oc2c1 (centres undefined) | i | 16µM* | ? | 0% | -3%
CCCCc1c(-c2ccccc2OC)ncn1Cc1cccc(-c2ccccc2)c1 | ? | / | 15µM* | / | /
N#Cc1cnc(SCCc2ccccc2)nc1N | i | 29% | ? | 9% | 9.2µM*
CC(C(=O)Nc1ccccc1-c1ccccc1)N1CCN(C(=O)c2ccccc2)CC1 (centres undefined) | i | -14% | i | 1% | 16%
CCNC(=O)CC1C(=O)N(c2ccccc2)C(=O)N1Cc1ccc(F)cc1 (centres undefined) | i | / | i | / | /
Cc1cc(=O)[nH]c2nc3ccccc3n12 | i | / | i | / | /
COC(=O)c1ccc(CNC(=O)c2cc(COc3cncc(Cl)c3)on2)cc1 | i | 21µM* | i | 13% | 8%
N#C/C(=C(/O)COc1ccc(Cl)cc1)c1nc2ccccc2s1 | ? | ? | 13µM* | 0% | 16µM*
Cc1ccc(CN(C)C(=O)c2ccccc2Oc2ccccc2)o1 | i | -2% | 21µM* | ? | 7%
CN1C(=O)/C(=C/c2ccco2)SC1=Nc1ccc(N2CCOCC2)cc1 | i | ? | i | -12% | -3%
Cn1c(=O)c(=O)n(C)c2cc(NC(=O)c3cccc(F)c3)c(Cl)cc21 | i | / | i | / | /
CN(CC(=O)O)c1ccc(/C=C/c2ccnc3ccccc23)cc1 | i | / | ? | / | /
O=C(c1ccc(F)cc1)N1CCN(c2cc(N3CCCCC3)c(F)cc2[N+](=O)[O-])CC1 | i | -25% | 9.2µM* | 13% | 30%
Cc1ccc(NC(=O)c2cnc(N3CCN(c4ccccn4)CC3)c3ccccc23)c(Br)c1 | ? | ? | ? | ? | 18µM*
CCCNC(=O)C1CC(c2ccccc2C(F)(F)F)=NO1 (centres undefined) | i | 9% | i | 1% | 12%
CC(C)(C)NC(=O)C(c1cccc2ccccc12)n1c(=O)c(-c2cc3ccccc3[nH]2)nc2ccccc21 (centres undefined) | i | / | i | / | /
COc1ccc(S(=O)(=O)N(C)CC(=O)Nc2ccccc2C(F)(F)F)cc1 | i | -5% | i | 4% | -8%
CN(c1ccccc1)S(=O)(=O)c1ccc(Cl)c(C(=O)Nc2ccc(-c3nc4ccccc4[nH]3)cc2)c1 | ? | ? | ? | ? | 11%
Cc1nn(CCCC(=O)NCCc2ccc(Cl)cc2)c(=O)c2c1sc1ccccc12 | i | / | i | / | /
